hgDAF12 agonist – H. glycines DAF-12 receptor agonists, primary screen, cell-based, luminescence, HEK293, GAL4 fusion, UAS-luciferase; HEK293 GAL4-hgDAF12 UAS-luciferase reporter, agonist luminescence; normalized to butyrate control; activation, % at 6.8 µM; 370,000 compounds, 1.8% hits; AID 687014, 2013;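 active = activation above a cutoff set at the mean of all screened compounds plus 3 SD, cut at about 10% in these data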;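 note: 0% = DMSO wells and 100% = sodium butyrate wells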
DAX1 inh-1 – DAX1 (NR0B1) inhibitors on StAR promoter, primary screen, cell-based, luminescence, SF-1 (NR5A1), full-length DAX-1 | 370,000 compounds, 1.1% hits | HEK293T StAR-luciferase reporter, SF-1/DAX-1 repression relief | AID 652010, 2013 | inhibition, % at 6.8 µM;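 active = inhibition above the mean over all tested compounds plus 3 SD, cut at about 3.6% in these data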;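 note: 0% = DAX-1 cells with DMSO and 100% = cells lacking DAX-1 with DMSO; higher inhibition means more luminescence from relief of DAX-1 repression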
DAX1 inh-2 – DAX1 (NR0B1) inhibitors, primary screen, cell-based, HEK293, Gal4-DAX1, luciferase luminescence; Nuclear receptor subfamily 0 group B member 1 (Homo sapiens), P51843; HEK293 Gal4-DAX1 luciferase reporter; inhibition, % at 6.75 µM; 340,000 compounds, 0.99% hits;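 active = inhibition above the mean over all tested compounds plus 3 SD, cut at about 4.2% in these data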;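 note: 0% = DAX1-transfected cells with DMSO and 100% = empty-vector control cells with DMSO; inhibition shows as a rise in luminescence from relieved DAX1 repression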
hcDAF12 agonist – H. contortus DAF-12 nuclear receptor activators, primary screen, cell-based, luminescence, HEK293, lit1-tk-luc reporter. activation, % at 6.8 µM. 370,000 compounds, 1.4% hits. HEK293 hcDAF-12 lit1-tk-luc reporter; 0% DMSO, 100% Δ7-dafachronic acid;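 active = activation above the mean of all tested compounds plus 3 SD, cut at about 5.5% in these data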;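 note: 100% = response to 3 µM Δ7-dafachronic acid high control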
ssDAF12 agonist – S. stercoralis DAF-12 nuclear receptor activators, primary screen, cell-based, luminescence, HEK293, GRIP1 co-expression, lit1-tk-luc; Nuclear hormone receptor DAF-12 (Strongyloides stercoralis); HEK293 ssDAF-12/GRIP1 lit1-tk-luc reporter; % of 3 µM dafachronic acid response; activation, % at 6.8 µM; 370,000 compounds, 1% hits; AID 652126, 2013;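 active = activation above the mean over all tested compounds plus 3 SD, cut at about 0.9% in these data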;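 note: 0% = DMSO-only wells and 100% = 3 µM delta7-dafachronic acid wells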
AHR act – AHR activators, primary screen, cell-based, luminescence, luciferase reporter, human; Aryl hydrocarbon receptor (Homo sapiens), P35869; AHR-responsive luciferase reporter cells; activation, % at 5 µM; 320,000 compounds, 2.5% hits; AID 2796, 2010; in the data active = activation above about 47%;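 note: 0% = vehicle wells and 100% = reference agonist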
AHR act confirm – AHR activators, confirmation, cell-based, luminescence, luciferase reporter, human; human cells, AHR-responsive luciferase reporter; shares compounds with AHR act; activation, % at 9 µM; 2,300 compounds, 87% hits; in the data active = activation above about 49%;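 note: HepG2 hepatoma cells carrying a DRE-driven firefly luciferase reporter; 0% = vehicle wells and 100% = reference agonist wells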
PXR counter – human PXR activators, counter-screen for AHR activator project, cell-based, luciferase luminescence; activation, % at 11.6 µM; cell-based PXR reporter; shares compounds with AHR act; 2,300 compounds, 88% hits; in the data active = activation above about 11%;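 note: human hepatoma DPX-2 cells expressing full-length human PXR; 0% = DMSO and 100% = reference agonist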
Target sequence (O75469 whole entry, looked up): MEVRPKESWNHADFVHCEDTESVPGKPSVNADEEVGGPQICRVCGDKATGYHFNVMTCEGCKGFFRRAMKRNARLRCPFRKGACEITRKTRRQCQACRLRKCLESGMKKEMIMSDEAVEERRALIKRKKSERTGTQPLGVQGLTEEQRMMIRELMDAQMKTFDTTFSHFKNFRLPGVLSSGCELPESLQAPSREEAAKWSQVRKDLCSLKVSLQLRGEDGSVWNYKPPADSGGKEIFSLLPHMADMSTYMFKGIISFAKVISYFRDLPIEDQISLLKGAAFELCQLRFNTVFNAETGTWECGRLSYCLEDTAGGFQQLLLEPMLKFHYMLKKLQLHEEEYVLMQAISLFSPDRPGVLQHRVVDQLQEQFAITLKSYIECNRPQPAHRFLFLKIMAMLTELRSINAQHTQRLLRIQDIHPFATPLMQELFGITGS
An asterisk follows results filed as active; x = no result shown. Rows were chosen to be rich in hits. Some 5.7% of all compounds tested hit in one or more screens of this group.

SMILES	hgDAF12 agonist	DAX1 inh-1	DAX1 inh-2	hcDAF12 agonist	ssDAF12 agonist	AHR act	AHR act confirm	PXR counter
Cc1ccc(CC(=O)Nc2nc3c(s2)CCCC3)cc1	-6	-1	-2	-1	-1	11	x	x
C=C(C)CNC(=S)N/N=C(\C)c1ccc(-n2ccnc2)cc1	-2	-1	-1	-3	-2	94*	98*	36*
CCCC(=O)Nc1nc(C)c(-c2csc(Nc3cc(OC)ccc3OC)n2)s1	2	0	-1	-2	-2	85*	76*	45*
COc1cc(/C=C(\C#N)c2nc3ccccc3[nH]2)ccc1OC(=O)c1ccco1	5	0	0	-1	-1	100*	29	14*
COc1ccc(C(=O)Nc2cc(OC)c(NC(=O)c3ccco3)cc2OC)cc1	-5	-1	0	-4	-2	82*	110*	x
S=C(Nc1ccccc1Cl)N1CCCC1	0	0	1	-1	-1	-1	x	x
COc1ccccc1CNC(=O)c1ccc(S(=O)(=O)N(C)c2ccccc2)cc1	-6	-3	-2	0	-1	x	x	x
COc1cc(/C=N/NC(=O)c2cccc(C(=O)N/N=C/c3ccc(O)c(OC)c3)n2)ccc1O	2	-1	0	0	-1	x	x	x
O=C(Nc1cccc(Cl)c1)Nc1ccnc(-c2cccnc2)n1	-9	-2	-2	-2	-2	148*	129*	12*
COc1ccc(S(=O)(=O)N2CCCOC2CNC(=O)C(=O)NCCc2ccco2)cc1OC (stereo not drawn)	-2	2	0	-1	0	3	x	x
O=C1CSC(c2ccc(F)cc2)N1c1ccccc1F (stereo not drawn)	-2	0	1	-2	-1	4	x	x
Cn1ncc(Br)c1C(=O)Nc1ccc(F)cc1F	0	0	-1	0	0	85*	80*	17*
O=C(CC1Nc2cccc3cccc(c23)NC1=O)Nc1ccccc1 (stereo not drawn)	-1	0	0	0	-1	136*	99*	79*
CN(C)S(=O)(=O)c1ccc(N2CCCC2)c(C(=O)NCC2CCCCC2)c1	4	0	-2	-2	-1	2	x	x
CC(C)CC1C(=O)N(Cc2cn(Cc3ccco3)nn2)CCS(=O)(=O)N1Cc1ccc(-c2ccncc2)cc1 (stereo not drawn)	-2	-1	-1	-1	-2	x	x	x
COc1ccc(CCNC(=O)c2cccc(S(=O)(=O)N3CCc4ccccc4C3)c2)cc1	-1	-1	0	0	-1	1	x	x
COc1cc(/C=N/NC(=O)c2cccc(NC(=O)c3ccccc3)c2)ccc1O	-1	1	-1	-1	-1	100*	88*	x
CCC(/C=C1\Sc2ccc(OC)cc2N1CCO)=C\c1sc2ccc(OC)cc2[n+]1CCO	1	-2	0	-4	-2	9	x	x
COc1ccc(C(=O)Nc2cccc(-c3ccc(N4CCOCC4)nn3)c2)cc1OC	3	2	1	1	0	8	x	x
C=CCCC(=O)Nc1nc(C)c(-c2csc(Nc3cc(OC)ccc3OC)n2)s1	2	0	-3	-1	-2	117*	69*	62*
Cc1cc(C(F)(F)F)n2ncc(-c3ccc(F)cc3)c2n1	2	0	-1	2	-1	88*	120*	23*
Cc1n[nH]c(=O)nc1N/N=C/c1ccc(O)c([N+](=O)[O-])c1	5	0	1	1	-1	4	x	x
COc1ccccc1CNC(=O)Cn1nnnc1CN(C)C(C)C	0	0	0	-1	-1	11	x	x
Cc1oc(C(C)(C)C)c(CN2CCOCC2)c1C(=O)O	-2	2	0	-2	-1	-1	x	x
CN(C)CCNCCCNc1c2ccccc2nc2cccc([N+](=O)[O-])c12	-2	-1	-1	-1	-1	x	x	x
SMILES	hgDAF12 agonist	DAX1 inh-1	DAX1 inh-2	hcDAF12 agonist	ssDAF12 agonist	AHR act	AHR act confirm	PXR counter
CCOc1ccccc1/C=C(\C#N)C1=CCCC1	1	0	0	0	-2	4	x	x
COc1ccc(S(=O)(=O)N2C(=O)/C(=C3\SC(N)=NC3=O)c3ccccc32)cc1	2	1	0	1	-1	3	x	x
Cc1ccc2nc(-c3cc(N)cc(N)c3)oc2c1	-4	1	-3	-2	-2	7	x	x
Fc1ccc2nc(Nc3nc4cc5c(cc4s3)OCO5)sc2c1	2	0	2	0	0	119*	80*	19*
CCOc1ccc(NC(=O)Nc2c(C)n(C)n(-c3ccccc3)c2=O)cc1	-1	0	0	-1	-1	2	x	x
O=C(Nc1ccnc(-c2cccnc2)n1)c1ccccc1Cl	-1	-1	-1	-1	-2	136*	37	17*
O=C(c1cn(-c2ccc(Cl)c(Cl)c2)nn1)C1CC1	4	1	1	1	-1	84*	125*	29*
CCN(CC)C(=O)c1sc2nc(-c3ccccn3)[nH]c(=O)c2c1C	-1	-1	3	0	-1	83*	41	52*
COc1ccccc1Nc1nc(N)nc(-c2cc3ccccc3o2)n1	7	0	1	-1	-1	85*	21	46*
CCC(=O)Nc1cc(OC)c(NC(=O)c2ccccc2)cc1OC	1	0	-1	1	-1	82*	109*	x
CC(NC(=O)CNC(=O)c1ccccc1F)c1ccc(-n2ccnc2)cc1 (stereo not drawn)	0	0	-1	-1	-2	-1	x	x
COc1cc(NC(=O)c2cc(C)no2)c(OC)cc1Cl	1	0	1	2	-1	17	x	x
CCCC(=O)Nc1nn(C)c2nc3cc(C)ccc3cc12	x	x	x	x	x	85*	53*	x
CC1(C(=O)NS(=O)(=O)c2ccc(Cl)cc2)CCN1C(=O)C/C=C/c1ccccc1 (stereo not drawn)	-3	0	x	0	-1	x	x	x

From PubChem
